# Several values for one entry are separate records, joined by “and”; a condition that tells them apart may be missing. Equal values may be shown once. Activity calls are given as the source filed them. The calls were made as follows: active = hit-call score of the fitted dose curve at least 0.9, where 1 is the maximum; inactive = score below 0.9.
# Read-out: CYP2E1 (gene 1571)
# Assay: LTEA_HepaRG_CYP2E1: Life Technologies and Expression Analysis (LTEA) Assay for CYP2E1 using HepaRG (AID 2283485)
# Conditions: mRNA level, 48 h; actives raise or lower the signal
# Procedure, shortened: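 Assay uses 48 h exposure of HepaRG hepatic cells, eight concentrations to 100 uM. Expression of CYP2E1 is quantified by TaqMan qRT-PCR with ACTB, GAPDH and POLR2A normalization; curves fitted in both directions relative to vehicle.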
Compound,outcome,AC50
O=C(O)C(F)(F)C(F)(F)C(F)(F)C(F)(F)C(F)(F)C(F)(F)C(F)(F)F,inactive,–
CC(C)N(C(=O)COc1nnc(C(F)(F)F)s1)c1ccc(F)cc1,–,42.2 µM (active)
OCCOc1ccccc1,inactive,–
O=C(Nc1ccccc1)Nc1cnns1,–,70.3 µM (active)
CNC(=O)CSP(=S)(OC)OC,inactive,–
ClC1C(Cl)C(Cl)C(Cl)C(Cl)C1Cl (stereo not drawn),–,22.3 µM (active) and 5.02 µM (active)
CCCN(CCC)c1c([N+](=O)[O-])cc(C(F)(F)F)cc1[N+](=O)[O-],inactive,–
O=S(=O)(O)C(F)(F)C(F)(F)C(F)(F)C(F)(F)C(F)(F)C(F)(F)C(F)(F)C(F)(F)F,–,61.1 µM (active) [middle of 4 runs]
CN1CSC(=S)N(C)C1,inactive,–
CC1(c2ccc(Oc3ccccc3)cc2)OC(=O)N(Nc2ccccc2)C1=O (stereo not drawn),–,5.56 µM (active)
O=C1c2ccccc2C(=O)N1SC(Cl)(Cl)Cl,inactive,–
CCOC1Oc2ccc(OS(C)(=O)=O)cc2C1(C)C (stereo not drawn),–,62.6 µM (active)
CC(C)(C)C(O)C(Oc1ccc(Cl)cc1)n1cncn1 (stereo not drawn),–,25.8 µM (active) and 25.3 µM (active) and 29.5 µM (active)
COc1nn(CSP(=S)(OC)OC)c(=O)s1,inactive,–
O=C(NC(=O)c1c(F)cccc1F)Nc1ccc(OC(F)(F)C(F)OC(F)(F)F)c(Cl)c1 (stereo not drawn),inactive,–
O=C(O)CCCOc1ccc(Cl)cc1Cl,inactive,–
O=[N+]([O-])/N=C1\NCCN1Cc1ccc(Cl)nc1,–,34.8 µM (active)
Clc1ccccc1-c1nnc(-c2ccccc2Cl)nn1,–,20.7 µM (active)

# — PubChem BioAssay (EPA / NIEHS)
